Assay outcomes: PubChem BioAssay, Broad Institute
Sampled rows, rich in hits. Any-hit rate of the full collection: about 3.7%.
MLL AF4-AF9 inh – MLL-AF4/AF9 protein interaction inhibition; P42568; AlphaScreen, biotin-AF4 peptide binding to FLAG-AF9; inhibition, % at 10 µM; 350,000 tested, 0.47% active; AID 651704;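 active = every replicate reaching a set inhibition limit, whatever the replicate mean, cut at about 25% in these data; inconclusive = mean inhibition reaches that limit but some replicates miss it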
Target sequence (P42568 whole entry, looked up): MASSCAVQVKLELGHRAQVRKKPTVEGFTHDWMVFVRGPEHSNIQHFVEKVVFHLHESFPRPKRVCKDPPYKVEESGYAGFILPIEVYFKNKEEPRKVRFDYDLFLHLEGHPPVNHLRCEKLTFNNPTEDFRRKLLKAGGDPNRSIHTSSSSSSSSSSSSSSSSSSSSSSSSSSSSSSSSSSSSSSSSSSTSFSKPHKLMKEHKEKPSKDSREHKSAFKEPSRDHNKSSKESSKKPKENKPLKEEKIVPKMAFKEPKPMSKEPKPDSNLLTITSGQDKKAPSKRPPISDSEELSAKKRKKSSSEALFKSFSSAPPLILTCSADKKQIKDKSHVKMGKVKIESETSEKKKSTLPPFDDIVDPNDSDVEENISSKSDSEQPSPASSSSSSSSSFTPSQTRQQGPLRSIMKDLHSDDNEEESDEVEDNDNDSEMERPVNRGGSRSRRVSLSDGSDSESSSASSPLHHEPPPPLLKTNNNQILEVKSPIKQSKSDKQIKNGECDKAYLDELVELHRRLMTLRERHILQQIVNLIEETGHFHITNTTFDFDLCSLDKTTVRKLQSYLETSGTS
Wnt bcat act – Wnt/beta-catenin pathway activation; Wnt/beta-catenin reporter cell assay, activator, plate reader; activation, % at 9.35 µM; 300,000 tested, 1.2% active; in the data active = activation above about 30%, passing the limit was not always enough; inconclusive = no clear call, values can overlap the other calls
esBAF inh – blocks esBAF chromatin remodeling in mouse ES cells; Bmi1-luciferase knock-in reporter, 24 h; 100% = twice the neutral-well signal; reporter increase, % at 12.5 µM; 350,000 tested, 2% active; in the data active = activation above about 40%; inconclusive = no clear call, values can overlap the other calls;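 also: a rise in the Bmi1 reporter signal indicates esBAF inhibition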
MITF act – increases MITF-driven TRPM1 promoter luciferase signal. SK-MEL-5 TRPM1-promoter luciferase, 24 h; % of positive control, neutral wells = 0. activation, % at 12.5 µM. 300,000 tested, 0.75% active;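 active = mean activation of at least 80% with every replicate also reaching 80%; inconclusive = mean reaches 80% but some replicate falls short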
rRNA inh HTS – inhibits bacterial ribosomal RNA function over humanized ribosomes; E. coli WT GFP vs humanized-ribosome RFP mutants, fluorescence, 24 h; hits give low values; DMSO median 0, no signal -100; GFP signal change (wild-type ribosome), % (concentration not given with the values); 350,000 tested, 1.6% active;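 active = significant combined selectivity score with lowered wild-type GFP, culture density cut under 30%, mutant RFP and density less affected; inactive = any of these conditions unmet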
A number is an active result; i = inactive; ? = inconclusive; nt = no result shown.

SMILES	MLL AF4-AF9 inh	Wnt bcat act	esBAF inh	MITF act	rRNA inh HTS
CCN(CC(=O)Nc1ccccc1-c1ccccc1)Cc1nc2ccccc2c(=O)[nH]1	i	i	i	i	-24.9
O=C(CCC1CCCC1)Nc1ccc([N+](=O)[O-])cn1	nt	nt	59	i	nt
COC(=O)c1ccc(NC(=O)c2ccccc2N(C)S(=O)(=O)c2ccccc2)cc1	nt	i	i	i	nt
COc1ccc2c(c1)CCc1c(C(=O)NCC(C)C)noc1-2	i	53.0	i	109.1	i
CC(=O)c1cccc(NC(=O)COC(=O)c2ccccc2C)c1	i	i	44	97	i
O=C(Nc1cccc(Cl)c1)O/N=C\c1ccncc1	i	i	i	i	i
O=C(Nc1cccc(-c2nc3ccccc3c(=O)o2)c1)c1ccccc1	i	i	nt	i	-20.1
c1ccc2c(-c3nc4ccccc4[nH]3)cccc2c1	i	i	nt	nt	i
O=C(Nc1nnc(Cc2ccccc2)s1)c1ccco1	nt	i	46	i	i
CN(C)CCn1c(=O)n(-c2ccc(F)cc2)c(=O)c2c3c(sc21)CCCCC3	i	i	i	i	i
Nc1nc(Nc2ccccc2F)sc1C(=O)c1ccccc1	i	35	nt	100	i
COc1ccc(Nc2nc(CC(C)=O)ns2)cc1	nt	nt	57	i	nt
O=C(NCC1CCCO1)c1ccc(-c2ccccc2Cl)o1 (configuration not stated)	i	i	nt	130	i
CCCNC(=O)C[C@@H]1C[C@@H]2c3cc(NC(=O)Nc4ccccc4)ccc3O[C@@H]2[C@@H](CO)O1	nt	nt	i	nt	i
COc1ccc(OC)c(-c2nc(CN3CCN(C(=O)c4ccco4)CC3)c(C)o2)c1	i	i	i	i	i
CCN(CC)C(=O)c1cc(-c2ccc3c(c2)OCO3)on1	i	i	i	103.5	i
COC(=O)c1sccc1NC(=O)C1CC1	i	i	nt	i	i
COc1ccc(S(=O)(=O)N2CCOC2CNC(=O)C(=O)NCCc2ccc(OC)c(OC)c2)cc1C (configuration not stated)	nt	i	nt	i	nt
O=C(Nc1sc2c(c1C(=O)O)CCC2)c1cccc(Cl)c1	i	i	nt	i	i
CC(C)CN(C(=O)COC(=O)C1=COCCO1)c1c(N)n(Cc2ccccc2)c(=O)[nH]c1=O	i	i	i	i	i
COc1ccc(OC)c(/C=N/N(C)c2ccccc2)c1	nt	nt	73.4	96.3	nt
C[C@@H]1CCCCO[C@H](CN(C)C(=O)Cc2ccccc2)[C@H](C)CN([C@H](C)CO)C(=O)c2cc(NS(=O)(=O)c3ccc(F)cc3)ccc2O1	nt	nt	i	nt	i
CCOC(=O)c1sc(NC(C)=O)nc1C	i	i	i	i	i
COc1ccc(S(=O)(=O)N(C)CC(=O)NCc2cccnc2)cc1OC	nt	nt	i	i	i
C[C@@H]1CN([C@H](C)CO)C(=O)Cc2cc(NS(=O)(=O)c3ccccc3)ccc2O[C@H]1CN(C)CC1CCCCC1	i	nt	i	nt	i
SMILES	MLL AF4-AF9 inh	Wnt bcat act	esBAF inh	MITF act	rRNA inh HTS
COc1ccc(-c2ccc3c(c2)C2CC3CCN2C(=O)C(C)(C)C)cc1 (configuration not stated)	i	i	i	i	-30
COc1cc(CNc2ccc3[nH]c(=O)[nH]c3c2)ccc1OCc1ccccc1F	i	i	47	i	i
CS(=O)(=O)N1c2ccccc2[C@]2([C@@]34C[C@H]5C(=O)N[C@@H](Cc6ccccc6)C(=O)N5[C@@H]3N(S(C)(=O)=O)c3ccccc34)C[C@H]3C(=O)N[C@@H](Cc4ccccc4)C(=O)N3[C@H]12	i	i	nt	nt	i
COc1ccc(Cn2cc(CN3CCc4onc(-c5ccc(Br)cc5)c4C3=O)nn2)cc1	nt	32	nt	nt	nt
CC1CCCCC12NC(=O)N(CC(=O)c1ccc[nH]1)C2=O (configuration not stated)	nt	nt	i	i	nt
CC(=O)Nc1cccc(-c2nc3ccccc3o2)c1	i	i	i	nt	i
COc1ccc(-c2ccn(-c3cccc(F)n3)n2)cc1	i	i	54	i	i
COc1cc(-c2nc3c4ccccc4nc(=S)n3[nH]2)cc(OC)c1OC	i	i	i	i	i
CCOc1ccc(C=NNc2ccc(S(=O)(=O)Nc3ccccc3C(=O)O)cc2[N+](=O)[O-])cc1	i	37	i	i	nt
COC(=O)/C(C#N)=C/c1c[nH]c2ccccc12	i	i	nt	i	-22.1
S=C(Nc1ccc(Cl)cc1)c1nc2ccccc2[nH]1	nt	nt	nt	i	nt
Cc1ccc(C2=[N+]([O-])C(C)N(O)C2(C)C)o1 (configuration not stated)	nt	nt	i	nt	nt
Cc1ccc(S(=O)(=O)N2[C@@H](c3ccc(Cl)cc3)C(C(=O)O)=CC[C@H]2c2cccc(C)c2)cc1	i	i	i	nt	-22
O=C(NCCc1c[nH]c2ccccc12)Nc1ccccc1	nt	i	i	i	nt
Cc1ccc(Nc2n[nH]c(=S)s2)cc1C	i	i	51	nt	i
COc1ccc(C2CC(c3ccc4ccccc4c3)=NN2C(=O)CN2CCC(C(N)=O)CC2)cc1 (configuration not stated)	i	i	48	i	-48
